# From PubChem BioAssay
# Only a selection was taken, and hits are over-represented in it overall.
# mcGAS RapidFire = inhibitors of mouse cGAS; inhibition, % at 12.5 µM; recombinant mouse cGAS, cGAMP by RapidFire MS; 130,000 tested, 0.18% active;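 active = inhibition of cGAS enzyme activity at or above 60%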;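 note: enzyme stimulated by 45 bp dsDNA with ATP and GTP substrates; cGAMP share of summed cGAMP plus half ATP and half GTP signals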
# Target sequence (Q8C6L5 whole entry, looked up): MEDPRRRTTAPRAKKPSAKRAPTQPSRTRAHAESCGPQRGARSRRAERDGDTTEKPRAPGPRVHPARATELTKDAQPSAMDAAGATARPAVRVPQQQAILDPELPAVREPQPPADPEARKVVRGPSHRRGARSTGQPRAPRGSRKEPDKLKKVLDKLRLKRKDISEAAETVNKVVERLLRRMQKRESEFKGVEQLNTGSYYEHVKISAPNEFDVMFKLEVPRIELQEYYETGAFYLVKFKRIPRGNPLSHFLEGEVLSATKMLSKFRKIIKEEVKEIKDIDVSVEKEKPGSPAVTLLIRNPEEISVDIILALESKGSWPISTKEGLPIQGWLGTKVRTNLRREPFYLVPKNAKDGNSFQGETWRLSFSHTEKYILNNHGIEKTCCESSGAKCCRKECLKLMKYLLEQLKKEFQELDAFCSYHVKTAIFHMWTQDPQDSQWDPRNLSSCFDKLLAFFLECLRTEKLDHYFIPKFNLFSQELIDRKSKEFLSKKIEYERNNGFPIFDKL
# * = called active by the depositor.
SMILES,mcGAS RapidFire
O=C(Nc1nnc(C2CC2)s1)c1cccs1,-18.1
CCOC(=O)N1CCN(/C=C(\C#N)S(=O)(=O)c2ccc(OC)cc2)CC1,-2.1
CN(C)CCCNC(=O)c1c(OCc2ccccn2)nn2ccsc12,-0.3
Cc1ccccc1NC(=O)c1nn(C)cc1[N+](=O)[O-],-17.7
CC1Cc2nc(SCC(=O)NCc3ccc(F)cc3)n(Cc3ccccc3)c(=O)c2S1 (configuration not stated),-6.3
O=C(c1n[nH]c(=O)c2ccccc12)N1CCN(S(=O)(=O)c2cccc(Cl)c2)CC1,86.8*
O=C1/C(=C/c2cccnc2)COc2c(F)cccc21,72.7*
CN(C)C1(CNC(=O)C23CC4CC(CC(Cl)(C4)C2)C3)CCCCC1,0.3
CCN1C(=Cc2ccc3cc(C)ccc3[n+]2CC)Sc2ccccc21,10.9
N#CC(=Cc1ccc(F)cc1)c1nnc2n1CCCCC2,44.2
Cc1cc(C)n(-c2ccc([N+](=O)[O-])cc2[N+](=O)[O-])n1,-7.4
COc1ccc(NC(=O)N(CCN2CCOCC2)CC(=O)N(Cc2ccc3c(c2)OCO3)Cc2ccco2)cc1,-5.9
O=C(c1cccs1)c1cccs1,-7.3
Oc1ccc(C=Nn2cnn(Cc3ccccc3Cl)c2=S)c(O)c1,36.0
Cc1ccc(-c2ccc(=O)n(CCCNC(=O)c3ccc(F)cc3)n2)cc1,3.2
CCN1C(=O)NC(c2ccccc2[N+](=O)[O-])C(C(=O)OCCOC)=C1C (configuration not stated),-8.1
COc1cc(C)c2c(c1C=O)Oc1c(c(C)c(O)c3c1C(O)OC3=O)OC2=O (configuration not stated),33.9
SCc1nc2c3ccccc3ncn2n1,95.3*
O=C1NC(=S)SC1=Cc1cccnc1,19.0
Cc1ccc(C(=O)CC2(O)C(=O)Nc3ccc(Cl)cc32)cc1 (configuration not stated),-2.7
Cn1c(-c2ccccc2)nnc1C(C#N)C(=O)C1CC=CCC1 (configuration not stated),10.6
CCN1C(=CC=Cc2sc3ccccc3[n+]2CC)Sc2ccccc21,70.3*
CC(=O)c1cc(-c2ccccc2)n(CC(=O)O)c1C,-17.6
NC(=O)CN(C(=O)c1ccc(N2CCOCC2)cc1)C1CCCC1,2.0
CCC(=O)O[C@H]1[C@H](O[C@@H]2[C@@H](C)[C@H](O[C@H]3C[C@@](C)(OC)[C@@H](O)[C@H](C)O3)[C@@H](C)C(=O)O[C@H](CC)[C@@](C)(O)[C@H](O)[C@@H](C)C(=O)[C@H](C)C[C@@]2(C)O)O[C@H](C)C[C@@H]1N(C)C,-0.2
SMILES,mcGAS RapidFire
O=C1C=CC2C3C(=O)N(c4ccccc4)C(=O)C3C1N2c1ccccc1 (configuration not stated),92.0*
CN(Cc1nccn1C)CC1CCN(CCc2ccc(Cl)cc2)CC1,-11.4
CCC1(CC)N([O-])C(C)=C(c2ccccc2)[N+]1=O,78.7*
Cc1cccc(-c2cccc(NC(=O)C3CCCN(C(=O)CCc4cnccn4)C3)c2)c1 (configuration not stated),-10.1
CC(C)N1C(=O)COCc2cc(-c3cccnc3)ccc21,-1.3
CC(C)(NCc1cnc2cnccn12)c1ccc2c(c1)OCO2,-4.2
O=C(NCc1ccc(Cl)cc1)NCC1CCN(Cc2cnc[nH]2)C1 (configuration not stated),-14.9
O=C(CSc1ncnc2sccc12)NNC(=O)c1ccc(Br)s1,-5.3
O=C1NC(=S)SC1=Cc1cc(O)c(O)c(Cl)c1,97.4*
N#CC(=Cc1ccc(O)c(O)c1)c1nnc2n1CCCCC2,-1.3
CC1C(c2cccs2)=[N+]([O-])C(C)(c2ccc(Br)cc2)N1O (configuration not stated),-18.6
N#Cc1ccc(Oc2ccc(Br)cc2F)nc1,-1.3
O=c1c2cc([N+](=O)[O-])ccc2nc2n1CCC2=Cc1ccccc1,0.5
N#Cc1c(N)oc2c3c(c(O)cc12)C(=O)c1ccccc1C3=O,68.5*
CCNc1ncc(C(=O)N(CC#Cc2ccccc2)C2CCCC2)cn1,-12.4
O=c1c(O)c(-c2ccc(O)cc2)oc2cc(O)cc(O)c12,10.9
Cn1nnnc1SCCNC(=O)CN1CCOc2ccccc2C1,-15.7
CCC(Nc1nc(C)nc2c1cnn2C)c1nc2ccccc2[nH]1 (configuration not stated),-3.2
C(=C1CCC=C1N1CCOCC1)c1nc2ccccc2[nH]1,77.4*
CC(=NCCc1ccccc1)c1c(C(F)(F)F)[nH]n(-c2nc3ccccc3s2)c1=O,5.7
NC(=O)C1Cc2cc(S(N)(=O)=O)ccc2O1 (configuration not stated),-2.6
CC(Sc1nnc(-c2cccc(S(=O)(=O)N3CCOCC3)c2)n1C1CCCC1)c1ccccc1 (configuration not stated),10.8
CC(C)=CC(=O)Nc1cnn(Cc2cn3ccccc3n2)c1,-7.9
CC(C)OC(=O)C(C#N)=Cc1ccc([N+](=O)[O-])o1,64.3*
CCc1noc(C)c1C(=O)O,-0.4
SMILES,mcGAS RapidFire
O=C(Cn1ncc2ccccc2c1=O)N1CCCC(O)(CO)CC1 (configuration not stated),-17.9
c1ccc2c(c1)ncn1nc(CN3CCCCC3)nc21,-4.9
COc1ccc2[nH]c(CN3CCCC(OCc4ccccn4)C3)c(C)c2c1 (configuration not stated),-19.4
CC1C(c2ccc(Cl)cc2)=[N+]([O-])C(C)(c2ccccc2)N1O (configuration not stated),-8.2
CCC(=O)C(C#N)c1nnc(-c2ccccc2)s1 (configuration not stated),95.0*
COc1ncccc1C(=O)N1CCCC(N2CCN(Cc3ccc4c(c3)OCO4)CC2)C1 (configuration not stated),-2.2
CCOC(=O)CCC(=O)O[C@H]1[C@H](O[C@@H]2[C@@H](C)[C@H](O[C@H]3C[C@@](C)(OC)[C@@H](O)[C@H](C)O3)[C@@H](C)C(=O)O[C@H](CC)[C@@](C)(O)[C@H](O)[C@@H](C)C(=O)[C@H](C)C[C@@]2(C)O)O[C@H](C)C[C@@H]1N(C)C,-7.2
Cc1ccc(C2=N/C(=C\C=C\c3ccccc3)C(=O)O2)cc1,32.3
CC(NC(=O)c1cc(Cl)ccc1NS(C)(=O)=O)c1ccc2c(c1)OCO2 (configuration not stated),-0.6
Cn1c(-c2nc3ccccc3[nH]c2=O)nc2ccccc21,3.0
COc1ccc(C(C)(C)C(=O)NCC2(O)CCCCCC2)cc1OC,2.3
CCC1=NN2C(=N)/C(=C/c3cccs3)C(=O)N=C2S1,97.0*
CCc1nc2c3ccccc3ncn2n1,-8.1
Cc1ccc(NCC(=O)NNC(=O)c2cc(Cl)ccc2F)c(C)c1,-1.9
CC(C)Oc1ccccc1C=C1C(=O)OC(c2ccccc2)OC1=O (configuration not stated),-9.1
CC1=C(c2ccc(Cl)cc2)[N+](=O)C(C)(c2ccc(Br)cc2)N1[O-] (configuration not stated),90.3*
O=C(COC(=O)c1ncc(Cl)c(Cl)c1Cl)NCCN1C(=O)CSC1=O,4.6
CCc1nc(NC(=O)CNC(=O)c2ccc(OC)c(OC)c2)sc1C,9.4
Cc1ccc(S(=O)(=O)c2nnc(-c3ccccc3)s2)cc1,-2.6
O=c1cc(-c2ccccc2)n2c(=S)[nH]nc2[nH]1,67.8*
CCCc1cc(=O)[nH]c2n[nH]c(=S)n12,7.3
Cc1ccc(-c2nnc(NCCCN3CCOCC3)c3ccccc23)cc1,-3.6
O=C(Nc1ncc([N+](=O)[O-])s1)c1cccs1,85.8*
